Screens (PubChem)
In the library only some 1.8% were active in any assay of this set; here they are far more common.
Six1-Eya2 inh: blocks human Six1 binding to Eya2 | AlphaScreen GST-Six1/His-Eya2 binding, biochemical; active compounds read low | activity change, % (no concentration beside the values) | 360,000 compounds, 0.56% hits | AID 651725
Target sequence (O00167 whole entry, looked up): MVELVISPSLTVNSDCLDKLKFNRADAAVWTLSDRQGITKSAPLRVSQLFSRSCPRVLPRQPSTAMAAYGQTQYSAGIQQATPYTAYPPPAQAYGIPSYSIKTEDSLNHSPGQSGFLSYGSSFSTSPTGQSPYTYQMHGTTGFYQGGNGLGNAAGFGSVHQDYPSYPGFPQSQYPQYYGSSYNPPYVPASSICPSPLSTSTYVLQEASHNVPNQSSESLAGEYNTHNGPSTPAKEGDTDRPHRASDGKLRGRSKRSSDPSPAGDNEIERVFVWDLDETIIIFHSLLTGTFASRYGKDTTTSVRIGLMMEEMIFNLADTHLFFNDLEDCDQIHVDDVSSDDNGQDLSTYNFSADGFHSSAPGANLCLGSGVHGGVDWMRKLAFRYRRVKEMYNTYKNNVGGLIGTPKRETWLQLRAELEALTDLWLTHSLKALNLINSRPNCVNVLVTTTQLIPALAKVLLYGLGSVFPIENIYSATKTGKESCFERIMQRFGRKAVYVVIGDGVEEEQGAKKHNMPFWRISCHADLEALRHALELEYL
Target sequence (Q15475 whole entry, looked up): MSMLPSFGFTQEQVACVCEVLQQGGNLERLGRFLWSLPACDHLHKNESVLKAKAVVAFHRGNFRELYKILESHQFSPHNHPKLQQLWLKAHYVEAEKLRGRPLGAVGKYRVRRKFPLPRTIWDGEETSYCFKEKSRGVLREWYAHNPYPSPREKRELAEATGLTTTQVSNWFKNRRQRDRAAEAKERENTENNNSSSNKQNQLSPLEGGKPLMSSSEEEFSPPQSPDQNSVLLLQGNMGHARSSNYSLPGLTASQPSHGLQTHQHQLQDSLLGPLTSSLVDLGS
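Six1/Eya2 binding was read as AlphaScreen signal after compounds were pinned into GST-Six1 plus His-tagged Eya2 (5X stock 250/500 nM) in pH 8.0 Tris/NaCl/TCEP buffer, beads added, then incubated 1 h, 37 C, dark.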
PI5P4K alpha inh: PI5P4K alpha (human) kinase inhibition; P48426; PI5P4Kalpha enzyme, ADP-Glo luminescence, 60 min; active compounds read low; max response, %; 330,000 compounds, 1.2% hits; active means max response of -50% or lower; inconclusive means between -30% and -50%; inactive means -30% or higher; further: value at the top dose of about 77 µM
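Reactions run in 0.038 M HEPES pH 7.4, 0.28 mM EGTA, 0.1% CHAPS and 5% DMSO, with PI5P4Kalpha, substrate, compound and 5 microM ATP final, one hour at room temperature. Readout is ADP-Glo luminescence.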
Akt phos inh: Akt phosphorylation inhibition; activity change, % for hits at 50 µM; 360,000 compounds, 0.32% hits; Neuro2A IGF-stimulated pAkt S473 HTRF, 20 min; active compounds read low; in the data active means activity change below about -80%; inconclusive means mostly about -51% to -80%
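Neuro2A cells (4,500/well, DMEM with 0.5% FBS) were treated with compound at a single 50 µM final concentration, stimulated with 6 nM IGF for 20 min at 37 °C, and lysed. Phospho-Akt Ser473 was read by HTRF as 665/615 ratio ×10^4.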
CtBP-E1A blk: blocks the CtBP interaction with E1A; activity change, % (no concentration beside the values); 340,000 compounds, 0.49% hits; AlphaScreen GST-E1A/His-CtBP binding, 1536-well; active compounds read low
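Homogeneous bead-based format: GST-tagged E1A captured on glutathione donor beads, His-tagged CtBP on nickel acceptor beads; compounds precede bead addition by 2 h at 37 °C.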
PI4K2A inh: PI4K2A (human) kinase inhibition | Q9BTU6 | purified PI4K2A, ADP-Glo luminescence, 1 h; active compounds read low | activity change, negative = inhibition, % at 76.9 µM | 420,000 compounds, 0.13% hits | AID 1346378; in the data active means activity change below about -50%; inconclusive means mostly about -30% to -49%;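 further: -100% = wells without enzyme as full effect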
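In this quantitative HTS, ADP production by PI4K2A was quantified luminescently after 1 h at ambient temperature; 100 microM adenosine served as plate-quality control.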
ADP-Glo interf: ADP-Glo luciferase interference, PI5P4K counter-screen. shares compounds with PI5P4K alpha inh. ADP-Glo detection counter-screen, luciferase luminescence, no enzyme. Potency, µM (highest dose often 76.9 µM), inactives show top-dose activity change, negative = inhibition, hits mostly inhibitors. 1,100 tested, under 10 active; active means well fitted curve in the direction sought with a large enough effect; inconclusive means small, poorly fitted or top-dose-only effect, or another doubt; inactive means no such curve, though single readings can be large or run the other way
The depositor's hits bear a star; i = inactive; ? = inconclusive; nt = no result given. Unless noted, no stated cut-off is given here; in the data, active means activity change below about -65%; inconclusive means mostly about -30% to -63%; inactive means weaker than that. Unless noted, on the % scale 0 is the no-effect control and ±100 the full control effect.

SMILES | Six1-Eya2 inh | PI5P4K alpha inh | Akt phos inh | CtBP-E1A blk | PI4K2A inh | ADP-Glo interf
CC(=O)Cn1nnc2sc(-c3ccccc3)cc2c1=O | -8 | -54* | i | 3 | 10 | 3%
CC(C)COC(=O)Cn1nnc2sc(-c3ccccc3)cc2c1=O | nt | nt | nt | nt | -1 | nt
CN(c1cccc(NC(=O)c2ccc(N(C)S(=O)(=O)c3ccccc3)cc2)c1)S(C)(=O)=O | -4 | -56* | i | nt | -4 | -4%
CCc1nc2oc3ccccc3c(=O)c2c(=O)n1-c1ccc(C)cc1 | -21 | -54* | i | -2 | -2 | 3%
O=C(c1ccco1)N1CCN(C(=O)c2ccc(-c3cccc(C(F)(F)F)c3)o2)CC1 | -2 | 6 | i | -1 | 0 | nt
O=C1NC(c2cc(Cl)cc([N+](=O)[O-])c2O)Nc2ccccc21 (stereo unspecified) | -3 | -79* | i | 1 | 1 | 6%
COCCNC(=O)Cn1cnc2ccc(S(=O)(=O)N3CCC(C)CC3)cc2c1=O | -2 | 0 | i | 7 | 1 | nt
Nn1c(SCC(=O)NCCN2C(=O)CSC2=O)nnc1-c1ccc(OC(F)F)cc1 | -2 | -5 | i | 6 | 4 | nt
CCN(CC(=O)NCc1ccc(Cl)cc1)C(=O)CCOc1ccc(C)cc1 | 7 | 13 | i | -17 | -6 | nt
NC(=O)CC(NC(=O)c1ccccc1)c1ccc(N2CCc3ccccc3C2)c([N+](=O)[O-])c1 (stereo unspecified) | -15 | 1 | i | -11 | -5 | nt
COc1ccc(/C=N/NC(=O)c2ccncc2)cc1OC | 8 | 0 | i | 0 | -9 | nt
COc1ccc(N2CCN(C(=O)CSc3nnc4c(C)cc5cc(C)ccc5n34)CC2)cc1 | 0 | 6 | i | -5 | -5 | nt
Cc1csc(NC(=O)c2cc(-c3ccco3)nc3ccccc23)n1 | ? | -57* | i | -25 | ? | -8%
Cc1c(CCC(=O)N2CCC[C@H]2C(=O)O)c(=O)oc2cc3oc4c(c3cc12)CCCC4 | -6 | 0 | i | -4 | 1 | nt
COc1cccc(CNC(=O)Cc2c(C)c3cc4c(C)coc4cc3oc2=O)c1 | nt | nt | nt | nt | -1 | nt
Cc1c(C(=O)Nc2ccc3c(c2)OCCO3)sc2ncnc(N3CCCCC3C)c12 (stereo unspecified) | -9 | nt | i | -10 | -5 | -3%
C[C@H](CO)N1C[C@H](C)[C@@H](CN(C)S(=O)(=O)c2ccc3c(c2)OCCCO3)OCc2cnnn2CCCC1=O | 7 | -61* | i | 5 | 3 | -3%
CC(C)C(=O)Nc1nnc(CCc2ccccc2)s1 | 5 | -51* | i | nt | -3 | -3%
COc1ccc(CCNC(=O)c2ccc(Cn3c(=O)c4ccccc4n(Cc4cc(C)ccc4C)c3=O)cc2)cc1OC | nt | nt | nt | nt | -9 | nt
O=c1cc(CSc2ccc(Cl)cc2)nc2nc[nH]n12 | 11 | -67* | i | 0 | -7 | -12%
Cc1ccc(-c2csc(NC(=O)c3ccc(F)cc3)c2C(=O)O)cc1 | -4 | -61* | i | -8 | 0 | 1%
O=S(=O)(Cc1ccccc1)N1CCN(Cc2c(F)cccc2Cl)CC1 | 5 | 5 | i | 16 | -7 | nt
O=C(c1ccco1)N(CCC(c1ccccc1)c1ccco1)Cc1ccccc1 (stereo unspecified) | -26 | -60* | i | 0 | -9 | 2%
O=C(c1ccc2c3n(nc2c1)-c1ccccc1CO3)N1CCCCC1 | -5 | -22 | i | -3 | ? | nt
COc1ccccc1NC(=O)CSc1sc2c(O)cc(=O)[nH]c2c1C#N | -4 | -66* | i | -8 | 3 | -5%
SMILES | Six1-Eya2 inh | PI5P4K alpha inh | Akt phos inh | CtBP-E1A blk | PI4K2A inh | ADP-Glo interf
COc1ccc(Nc2ccccc2C(=O)O)cc1 | 10 | -64* | i | -17 | 1 | 6%
O=C(NCC(c1ccco1)N1CCOCC1)c1ccc(C(F)(F)F)cc1 (stereo unspecified) | 1 | -7 | i | -3 | 6 | nt
CCN(CC)C(=O)c1[nH]cnc1C(=O)Nc1ccc(OC)cc1 | -12 | 0 | i | -13 | -8 | -8%
CCCn1c(C)cc(-c2csc(N)n2)c1C | -6 | -58* | i | -8 | -26 | -8%
CN(C(=O)CN1C(=O)NC2(CCCc3ccccc32)C1=O)C1CCCCC1 (stereo unspecified) | -1 | 4 | i | 5 | -5 | nt
Nc1ccc(-c2ccc(N)c([N+](=O)[O-])c2)cc1[N+](=O)[O-] | -10 | -10 | i | nt | -3 | nt
Cc1cc(NC(=O)CSc2nc3[nH]c(=O)cc(O)c3s2)ccc1Br | -1 | -58* | i | 2 | -1 | -5%
O=C(O)COc1ccccc1C(Nc1ccccn1)c1cc(Cl)c2cccnc2c1O (stereo unspecified) | ? | -72* | i | -85* | -14 | -1%
COc1cc(/C=N/Nc2nc3ccccc3[nH]c2=O)ccc1O | 6 | -4 | i | -9 | -3 | nt
CCO[C@@H]1OC(C(=O)NCc2ccccc2)=C[C@H](C(C)(C)C)[C@H]1CCCO | -27 | 0 | i | -5 | -8 | -10%
CCc1cc(CNC(=O)c2ccc(OC3CCN(C(C)=O)CC3)c(OC)c2)on1 | 6 | 6 | nt | nt | -4 | nt
N#Cc1c(SCC(=O)Nc2cccc(C(F)(F)F)c2)sc2c(O)cc(=O)[nH]c12 | -13 | -103* | i | 5 | 9 | -1%
O=C(CSc1nc(=O)n2cc(Cl)ccc2n1)Nc1ccc2c(c1)OCCO2 | -11 | -54* | i | -5 | -6 | -4%
Cc1ccc(-c2csc(N3CCN(c4cc5c(cc4Cl)nc(-c4ccncc4)n5CCN4CCCCC4)CC3)n2)cc1 | -13 | -64* | i | nt | -3 | 5%
COCCn1c(SCC(=O)Nc2cccc(S(N)(=O)=O)c2)nc2cc(Cl)ccc2c1=O | -1 | -63* | i | 2 | 4 | -3%
c1ccc2c(OCCCCN3CCOCC3)cccc2c1 | -11 | -14 | i | -5 | -1 | 1%
Cc1cc(C(=O)OCC(=O)Nc2cc(S(=O)(=O)N3CCOCC3)ccc2Cl)c(C)o1 | -3 | 5 | i | -7 | -2 | 1%
O=C(c1cn(-c2ccccc2)nc1-c1ccncc1)N1CCCCC1 | -1 | -4 | i | 3 | 2 | nt
CC(C(=O)Nc1cc([N+](=O)[O-])ccc1Cl)N1CCN(c2ccc(O)cc2)CC1 (stereo unspecified) | -20 | -66* | i | -15 | -12 | 3%
CN(c1ccccc1C(=O)O)S(=O)(=O)c1ccc2c3c(cccc13)C(=O)N2 | -9 | -56* | i | -3 | -9 | -3%
O=C(OCC(=O)N1N=C(c2ccc(Cl)cc2)CC1c1ccco1)c1cccnc1 (stereo unspecified) | -20 | -71* | i | nt | -21 | -1%
Clc1ccc2nc(CSc3nc4ccccc4o3)cn2c1 | -1 | -83* | i | 3 | -7 | -7%
COc1ccc(NC(=O)C2CC(=O)OC23CCCCC3)cc1 (stereo unspecified) | -4 | -6 | i | 4 | 5 | nt
COC(=O)c1ccccc1NC(=O)CN1CCC(n2nnc3cc(C(F)(F)F)ccc32)CC1 | 2 | ? | i | 5 | 1 | 4%
